The results in this text go back to PubChem BioAssay (EPA / NIEHS).

Common to all, as to conditions: mRNA level, 48 h; actives raise or lower the signal
Read-out in experiment [1]: Paternally Expressed 10 (PEG10), PEG10 (gene 23089)
Description: LTEA_HepaRG_PEG10: Life Technologies and Expression Analysis (LTEA) Assay for Paternally Expressed 10 (PEG10) using HepaRG (AID 2283520). An outline of the steps: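 HepaRG, 48 h post-plating → serum-free induction medium → 48 h chemical exposure (duplicate, 8-pt, max 100 uM, half-log, 0.5% DMSO) → lysis in RLT → TaqMan qRT-PCR for PEG10, ACTB/GAPDH/POLR2A normalisation.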

Read-out in experiment [2]: Nuclear factor NF-kappa-B p105 subunit (Homo sapiens) (UniProt P19838)
Description: LTEA_HepaRG_NFKB1: Life Technologies and Expression Analysis (LTEA) Assay for Nuclear Factor Kappa B Subunit 1 (NFKB1) using HepaRG (AID 2283521).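 For outcome: differentiated human HepaRG liver cells in serum-free induction medium; TaqMan qRT-PCR transcript normalised to ACTB GAPDH and POLR2A housekeeping genes.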 In short, it runs like this:
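HepaRG, 48 h exposure; 8-pt half-log series from 100 uM in 0.5% DMSO; duplicates. Readout: NFKB1 mRNA by qRT-PCR (Fluidigm arrays), housekeeping-normalized. Gain/loss fit vs DMSO baseline.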

Read-out in experiment [3]: Protein phosphatase 2A (PPP2R4), PTPA (gene 5524)
Nature of the experiment: LTEA_HepaRG_PPP2R4: Life Technologies and Expression Analysis (LTEA) Assay for Protein phosphatase 2A (PPP2R4) using HepaRG (AID 2283522). An outline of the steps: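 Readout is PPP2R4 transcript level by microfluidic qRT-PCR after 48 h chemical treatment of human HepaRG liver cells. Concentrations spanned 100 uM downward in half-log steps; gain or loss of signal was fitted relative to DMSO.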

Read-out in experiment [4]: solute carrier (SLC22A1), SLC22A1 (gene 6580)
Nature of the experiment: LTEA_HepaRG_SLC22A1: Life Technologies and Expression Analysis (LTEA) Assay for solute carrier (SLC22A1) using HepaRG (AID 2283524).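 For AC50: differentiated human HepaRG liver cells in serum-free induction medium; TaqMan qRT-PCR normalized to ACTB GAPDH and POLR2A housekeeping genes.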 In short, it runs like this:
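HepaRG (human liver line), 48 h dosing in serum-free induction medium; 8 conc., half-log down from 100 uM, 0.5% DMSO vehicle, duplicates. Endpoint: SLC22A1 mRNA, qRT-PCR, housekeeping-normalized; gain/loss fit vs DMSO.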

Read-out in experiment [5]: Pyruvate Dehydrogenase Kinase 4 (PDK4), PDK4 (gene 5166)
Nature of the experiment: LTEA_HepaRG_PDK4: Life Technologies and Expression Analysis (LTEA) Assay for Pyruvate Dehydrogenase Kinase 4 (PDK4) using HepaRG (AID 2283525). An outline of the steps: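 In this multiplexed human HepaRG expression assay, cells are treated 48 h with test chemicals across an eight-point range starting at 100 uM. PDK4 mRNA changes, normalized to ACTB/GAPDH/POLR2A, are fitted in both directions relative to vehicle.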

Read-out in experiment [6]: NAD(P)H dehydrogenase [quinone] 1 (NQO1), NQO1 (gene 1728)
Nature of the experiment: LTEA_HepaRG_NQO1: Life Technologies and Expression Analysis (LTEA) Assay for NAD(P)H dehydrogenase [quinone] 1 (NQO1) using HepaRG (AID 2283526). An outline of the steps:
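HepaRG, 48 h post-plating → serum-free induction medium → test chemical 48 h (duplicate, 100 uM top, half-log x8, 0.5% DMSO) → RNA isolation → qRT-PCR, ACTB/GAPDH/POLR2A normalization; bidirectional curve fit vs DMSO baseline.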

Read-out in experiment [7]: Nuclear factor erythroid 2-related factor 2 (Homo sapiens) (UniProt Q16236)
Nature of the experiment: LTEA_HepaRG_NFE2L2: Life Technologies and Expression Analysis (LTEA) Assay for Nuclear factor erythroid 2-related factor 2 (NFE2L2) Transcription Factor using HepaRG (AID 2283527).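 For outcome: TaqMan qRT-PCR transcript level normalised to ACTB GAPDH and POLR2A housekeeping genes.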 In short, it runs like this: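 Transcript level of NFE2L2 is the read-out, measured by microfluidic TaqMan qRT-PCR and normalized to three housekeeping genes. Human HepaRG cultures received test chemical for 48 h at up to 100 uM in half-log steps. Gain or loss of signal is fitted relative to 0.5% DMSO.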

Read-out in experiment [8]: succinate dehydrogenase complex iron sulfur subunit B (SDHB), SDHB (gene 6390)
Description: LTEA_HepaRG_SDHB: Life Technologies and Expression Analysis (LTEA) Assay for succinate dehydrogenase complex iron sulfur subunit B (SDHB) using HepaRG (AID 2283528). An outline of the steps:
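Readout is SDHB transcript level by qRT-PCR, normalised to three housekeeping genes and fitted bidirectionally against 0.5% DMSO vehicle. Human HepaRG cells were treated for 48 h at up to 100 uM.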

Read-out in experiment [9]: Signal transducer and activator of transcription 3 (Homo sapiens) (UniProt P40763)
Description: LTEA_HepaRG_STAT3: Life Technologies and Expression Analysis (LTEA) Assay for Signal transducer and activator of transcription (STAT3) using HepaRG (AID 2283529). An outline of the steps: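 Read-out is STAT3 mRNA level by qRT-PCR, normalized to three housekeeping genes, in human HepaRG liver cells treated for 48 h. Concentrations ran from 100 uM downward in half-log steps; curves were fitted for gain or loss relative to 0.5% DMSO.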

Read-out in experiment [10]: solute carrier (SLCO1B1), SLCO1B1 (gene 10599)
Description: LTEA_HepaRG_SLCO1B1: Life Technologies and Expression Analysis (LTEA) Assay for solute carrier (SLCO1B1) using HepaRG (AID 2283530). In short, it runs like this:
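Gain or loss of SLCO1B1 mRNA is fitted against the 0.5% DMSO vehicle in human HepaRG liver cells treated 48 h at up to 100 uM in half-log steps. Expression comes from qRT-PCR normalized to endogenous controls.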

The term AC50 denotes the concentration at which the activity in the assay is half-maximal.

The source made the active and inactive calls. Rule for the calls: active = hit-call score of the fitted dose curve at least 0.9, where 1 is the maximum; inactive = score below 0.9.

Chain of Signal transducer and activator of transcription 3 (Homo sapiens) (P40763 whole entry, looked up): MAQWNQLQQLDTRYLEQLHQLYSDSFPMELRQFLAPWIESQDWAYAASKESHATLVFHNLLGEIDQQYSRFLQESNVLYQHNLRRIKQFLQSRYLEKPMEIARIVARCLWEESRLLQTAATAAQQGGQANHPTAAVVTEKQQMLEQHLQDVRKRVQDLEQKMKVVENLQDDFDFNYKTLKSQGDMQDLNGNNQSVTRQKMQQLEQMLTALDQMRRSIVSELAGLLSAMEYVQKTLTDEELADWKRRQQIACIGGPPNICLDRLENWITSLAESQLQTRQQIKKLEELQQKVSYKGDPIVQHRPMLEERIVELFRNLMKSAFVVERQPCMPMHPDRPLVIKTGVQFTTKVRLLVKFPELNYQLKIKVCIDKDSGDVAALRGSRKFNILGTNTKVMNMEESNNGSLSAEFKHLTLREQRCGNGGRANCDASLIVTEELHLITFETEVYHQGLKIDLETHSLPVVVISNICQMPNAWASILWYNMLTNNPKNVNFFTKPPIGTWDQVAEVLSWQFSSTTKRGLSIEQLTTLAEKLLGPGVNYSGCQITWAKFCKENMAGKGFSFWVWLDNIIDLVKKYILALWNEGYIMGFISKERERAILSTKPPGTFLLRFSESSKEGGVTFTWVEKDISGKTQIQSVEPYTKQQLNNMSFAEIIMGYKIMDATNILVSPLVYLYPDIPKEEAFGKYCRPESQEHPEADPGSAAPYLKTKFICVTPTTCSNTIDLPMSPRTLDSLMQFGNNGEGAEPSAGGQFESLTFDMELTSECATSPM
Chain of Nuclear factor erythroid 2-related factor 2 (Homo sapiens) (Q16236 whole entry, looked up): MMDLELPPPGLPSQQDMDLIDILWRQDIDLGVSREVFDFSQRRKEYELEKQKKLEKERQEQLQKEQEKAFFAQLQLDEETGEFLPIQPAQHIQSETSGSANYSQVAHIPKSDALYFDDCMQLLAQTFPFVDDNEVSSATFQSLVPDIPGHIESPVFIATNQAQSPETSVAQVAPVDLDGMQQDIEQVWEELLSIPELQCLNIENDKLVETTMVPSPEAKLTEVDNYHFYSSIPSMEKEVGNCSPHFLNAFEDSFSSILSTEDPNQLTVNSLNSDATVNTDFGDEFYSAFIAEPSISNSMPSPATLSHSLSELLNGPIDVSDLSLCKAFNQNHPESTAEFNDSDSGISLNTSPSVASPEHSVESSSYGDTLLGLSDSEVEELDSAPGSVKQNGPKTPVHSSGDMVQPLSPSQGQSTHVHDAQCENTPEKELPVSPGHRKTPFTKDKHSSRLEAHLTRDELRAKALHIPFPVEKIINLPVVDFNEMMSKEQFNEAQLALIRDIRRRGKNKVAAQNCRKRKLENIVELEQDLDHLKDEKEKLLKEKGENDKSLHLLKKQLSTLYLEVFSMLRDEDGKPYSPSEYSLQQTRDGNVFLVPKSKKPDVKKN
Chain of Nuclear factor NF-kappa-B p105 subunit (Homo sapiens) (P19838 whole entry, looked up): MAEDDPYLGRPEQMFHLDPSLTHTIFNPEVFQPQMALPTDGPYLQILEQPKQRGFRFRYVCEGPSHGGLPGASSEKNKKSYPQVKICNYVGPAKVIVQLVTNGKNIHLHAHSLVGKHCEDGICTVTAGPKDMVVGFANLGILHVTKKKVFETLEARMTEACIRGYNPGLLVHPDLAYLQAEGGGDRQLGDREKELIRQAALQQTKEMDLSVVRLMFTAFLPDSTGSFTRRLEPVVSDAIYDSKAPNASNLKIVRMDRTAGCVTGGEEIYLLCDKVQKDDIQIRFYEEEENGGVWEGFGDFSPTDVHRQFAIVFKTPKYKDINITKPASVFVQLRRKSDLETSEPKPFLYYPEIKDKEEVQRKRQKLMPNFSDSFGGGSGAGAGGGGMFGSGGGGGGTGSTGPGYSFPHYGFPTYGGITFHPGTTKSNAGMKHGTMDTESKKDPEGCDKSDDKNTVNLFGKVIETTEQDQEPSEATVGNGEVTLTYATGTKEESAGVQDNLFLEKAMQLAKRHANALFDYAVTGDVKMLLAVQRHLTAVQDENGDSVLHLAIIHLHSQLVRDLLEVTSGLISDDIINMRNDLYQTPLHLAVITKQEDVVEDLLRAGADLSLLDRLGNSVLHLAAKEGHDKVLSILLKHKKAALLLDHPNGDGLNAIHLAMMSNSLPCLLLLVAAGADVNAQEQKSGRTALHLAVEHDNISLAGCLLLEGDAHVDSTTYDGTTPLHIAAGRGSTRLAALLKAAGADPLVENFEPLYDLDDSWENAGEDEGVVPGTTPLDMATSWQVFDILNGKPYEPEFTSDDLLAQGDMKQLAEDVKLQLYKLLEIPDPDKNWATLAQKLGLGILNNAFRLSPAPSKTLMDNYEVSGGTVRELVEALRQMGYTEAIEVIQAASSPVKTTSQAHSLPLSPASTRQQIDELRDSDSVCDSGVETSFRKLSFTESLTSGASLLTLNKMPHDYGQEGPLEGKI

As to `CCOP(=S)(OCC)Oc1nc(Cl)c(Cl)cc1Cl`, the call in experiment [1], in experiment [2], in experiment [3], in [4], in experiment [5] and in experiment [6] was inactive. Also, the outcome in experiment [7], in [8], in experiment [9] and in experiment [10] was inactive.

On to `CC(C)(C)CC(C)(C)c1ccc(O)cc1`, for which the result in experiment [1], in experiment [2], in experiment [3], in experiment [4], in [5] and in [6] was inactive. The call in experiment [7], in experiment [8], in [9] and in experiment [10] was inactive.

For `O=C(O)C(F)(F)C(F)(F)C(F)(F)C(F)(F)C(F)(F)C(F)(F)C(F)(F)C(F)(F)C(F)(F)C(F)(F)F`, the result in experiment [1], in experiment [2], in [3], in experiment [5], in experiment [6] and in [7] was inactive. The molecule was classed as inactive in [8], in [9] and in [10].

On to `O=C(O)C(Cl)(Cl)Cl`, for which the molecule was classed as inactive in [1], in [3], in experiment [4], in [5], in experiment [6] and in [7]. Besides, the call in [8], in [9] and in experiment [10] was inactive.

Regarding `CC12CC1(C)C(=O)N(c1cc(Cl)cc(Cl)c1)C2=O` (configuration not stated), the figures for the AC50 in [1], in [4] and in experiment [5] were 10.3 µM (active), 11.2 µM (active) and 16.2 µM (active), respectively. In addition, the molecule was classed as inactive in [2], in [3], in experiment [6], in experiment [7], in [8] and in [9]. Moreover, the outcome in experiment [10] was inactive.

In the case of `CCC(C)(C)c1ccc(O)c(C(C)(C)CC)c1`, the outcome in [1], in [2], in experiment [3], in experiment [4], in [5] and in experiment [6] was inactive. For the same molecule, the molecule was called inactive in experiment [7], in experiment [8], in experiment [9] and in experiment [10].

As for `Cn1sc(Cl)cc1=O`, the call in experiment [1], in experiment [2], in experiment [3], in experiment [4], in experiment [5] and in [6] was inactive. Further, the outcome in [7], in [8], in [9] and in [10] was inactive.

As to `CCCCCCCCc1ccc(O)cc1`, the call in experiment [1], in experiment [2], in [3], in experiment [4], in experiment [6] and in [7] was inactive. Besides, the molecule was classed as inactive in experiment [8], in experiment [9] and in experiment [10]. In addition, the AC50 in experiment [5] was 69.3 µM (active).

Regarding `CCC(=O)C(CC(C)N(C)C)(c1ccccc1)c1ccccc1` (configuration not stated), the AC50 in experiment [1] is 26.3 µM (active). Moreover, the call in experiment [3], in [4], in experiment [5], in experiment [6], in experiment [7] and in experiment [8] was inactive. The outcome in experiment [9] and in experiment [10] was inactive.

In the case of `CC(C)(OO)c1ccccc1`, the molecule was classed as inactive in [1], in experiment [2], in experiment [3], in experiment [4], in experiment [5] and in experiment [6]. Further, the result in experiment [7], in [8], in experiment [9] and in experiment [10] was inactive.

Take `CC(C)(c1ccccc1)c1ccc(O)c(C(C)(C)c2ccccc2)c1`: the molecule was classed as inactive in [1], in experiment [2], in experiment [3], in [5], in experiment [6] and in experiment [8]. Further, the outcome in [9] was inactive. The AC50 in experiment [4] is 65.4 µM (active); in experiment [7] it was 50 µM (active); in experiment [10], 74.4 µM (active).

`C[C@]12CCC(=O)C[C@@H]1CC[C@@H]1[C@@H]2CC[C@]2(C)[C@@H](O)CC[C@@H]12`: in experiment [1], the AC50 is 50 µM (active). Besides, the call in [2], in experiment [3], in experiment [4], in experiment [5], in experiment [6] and in experiment [7] was inactive. In addition, the call in experiment [8], in experiment [9] and in [10] was inactive.

As for `O=[N+]([O-])c1ccc(O)c([N+](=O)[O-])c1`, the AC50 in [1] is 13.2 µM (active); in [2], 13 µM (active); in [3] it was 13.1 µM (active); in [4], 25.2 µM (active); in [5] it was 11.8 µM (active); in experiment [6] it was 12.7 µM (active). The AC50 was 12.7 µM (active) in [7], 13 µM (active) in experiment [8], 12.8 µM (active) in experiment [9] and 20.4 µM (active) in [10].

As to `O=C1C2(Cl)C3(Cl)C4(Cl)C(Cl)(Cl)C5(Cl)C3(Cl)C1(Cl)C5(Cl)C24Cl` (configuration not stated), the AC50 in experiment [1] is 93.4 µM (active); in [3] it was 15.8 µM (active); in [4], 19.3 µM (active); in experiment [5], 92.7 µM (active); in experiment [7], 92.1 µM (active); in experiment [8], 91.6 µM (active). Besides, the AC50 is 93.1 µM (active) in experiment [9] and 93.5 µM (active) in experiment [10]. Further, the molecule was called inactive in [2] and in experiment [6].

With `CC(C)(C)c1cc(O)ccc1O`, the molecule was classed as inactive in experiment [1], in experiment [2], in [3], in experiment [4], in experiment [5] and in experiment [6]. Also, the call in experiment [7], in experiment [8], in [9] and in [10] was inactive.
